# Screens as filed in PubChem BioAssay.
# The full list was thinned out, with hits kept by preference.
# Pf Dd2 inh: blocks in vitro growth of P. falciparum Dd2; P. falciparum Dd2 growth, SYBR Green, 72 h; Potency, µM (series often up to 28.9 µM), for the others: at the top dose activity, negative = inhibition, most hits filed as inhibitors; hit rate 4.3% among 120,000; AID 1347417; active = well fitted inhibition curve with a large enough effect;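 also: plate controls were DMSO vehicle for no effect and reference drug for full effect; nearly all actives have a fitted effect of over 65% in size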
#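 Infected erythrocytes (Dd2, 0.3% parasitemia, 2.5% hematocrit final) are added to compound in RPMI-1640/Albumax II medium, grown 72 h at 37C in low oxygen, then lysed with saponin/Triton-X containing SYBR Green and read by fluorescence.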
# * hit, by the source's call; i = inactive; [ ] = another dose, or the depositor's remark. Potency is read from the fitted curve at half-maximal effect.
SMILES,Pf Dd2 inh
CCCCN(CC)CCCNC(=O)c1cc2c(=O)oc3ccc(C)cc3c2s1,10%
Cc1cc(C)c(CNC(=O)c2cc(-c3ccccc3F)cc3c2OCCN3C)c(=O)[nH]1,6.3µM*
COc1ccc(CCC(=O)Nc2ccc(-c3nnc4n3CCCC4)cc2)cc1,-6%
Cc1noc(C)c1[S+](=O)([O-])N1CCn2ncc(C(=O)N3CCOCC3)c2C1,13%
O=C(O)CCCC(=O)N1Cc2ccccc2CC2(CCCN(Cc3ccccc3)C2)C1 (stereo not given),-2%
COC(=O)C1=C(C)N=C2SC=C(CC(=O)Nc3ccc(F)cc3)N2C1c1ccc(OC)cc1OC (stereo not given),-2%
CC1=C(C(=O)Nc2cccnc2)C(c2ccccc2Cl)n2nc(-c3ccccc3)nc2N1 (stereo not given),-7%
Cc1ccc(CNC(=O)N2CCCCC2c2nc(C3CC3)n[nH]2)cc1 (stereo not given),-3%
COc1ccc(-c2nc(C)nc3c2CCN([S+](=O)([O-])c2cccc(C(F)(F)F)c2)CC3)cc1,i
CC(C)c1noc(-c2cn(C3CCN(C(=O)c4cccc(C(F)(F)F)c4)C3)nn2)n1 (stereo not given),10µM*
CC(=O)NC1(C)CN(c2cccc(C(F)(F)F)c2)C1,-4%[44.1 µM]
CCNC(=O)N1CCC[C@@H](O)[C@H](NC(=O)c2ccc(OCCOC)cc2)C1,-28%[44.1 µM]
Cc1ccc(Cl)cc1N1CCN(CCCNC(=O)c2ccc3nc(N4CCCCC4)sc3c2)CC1,i
O=C(O)[C@H]1C[C@H](C(=O)NCc2ccccn2)CN(C(=O)CC2CCCC2)C1,-2%
C=CCNC(=O)c1c[nH]c2cccnc12,9%[44.1 µM]
CCCN(C)c1nccnc1OC1CCN(C(=O)c2cccc(OC)c2OC)C1 (stereo not given),-30%
O=C(O)c1cccc(-c2n[nH]c3c2CC(=O)N(CCOc2ccccc2)C3)c1,-12%[44.1 µM]
OC1CCOC2(CCN(Cc3ccccc3OC(F)(F)F)CC2)C1 (stereo not given),5.6µM*
O=[S+]1([O-])NCC2(CCCN(Cc3ccc(F)cc3)C2)Oc2ncccc21 (stereo not given),-27%
Cc1nn(C)c(C)c1CCN(C)C(=O)C1CCN(C(=O)N2CC3CC(C2)[C@H]2CCCC(=O)N2C3)CC1 (stereo not given in full),i
CCN1CCN(CCNC(=O)C2N(C(C)C)C(=O)C23CCCCC3)CC1 (stereo not given),12%
COc1ccc(-c2ccnc(N[C@H]3CO[C@H]4[C@@H]3OC[C@H]4OC(=O)Nc3cccc(OC)c3)n2)cc1,-8%
CCC1=C(C(=O)OC)C(c2cccc(F)c2)N2C(CC(=O)NCc3cccc(F)c3)=CSC2=N1 (stereo not given),2.5µM*
O=C(O)CCC(=O)N1Cc2ccccc2CC2(CCCN(CCc3ccccc3)C2)C1 (stereo not given),9%
CCC(C)NC(=O)c1ccc(CN2C(=O)NC3(CCS(=O)(=O)CC3)C2=O)cc1 (stereo not given),4%
SMILES,Pf Dd2 inh
CCc1ccc(S(=O)(=O)c2cn(Cc3ccc(OC)cc3)c3cc(OC)c(OC)cc3c2=O)cc1,11µM*
O=C(Nc1ccc(Cl)cc1)N1CCC2(C1)C(=O)N(CCc1ccccc1)c1ccccc12 (stereo not given),4.5µM*
CNC(=O)C1CCN(C(=O)c2cc(COc3ccc4c(c3)OCO4)[nH]n2)C1 (stereo not given),-8%
Nc1nc2c(s1)C(c1cccc(F)c1F)CC(=O)N2 (stereo not given),i
O=C(C1CC1)N1CCCC2(Cc3ccccc3NC2=O)C1 (stereo not given),-8%[44.1 µM]
COCCC(=O)N1CCCCCNC(=O)[C@@H]2CCCC[C@@H]21,-1%
CCOC(=O)C1(Cc2ccccc2C)CCCN(C(=O)c2cc[n+]([O-])cc2)C1 (stereo not given),-21%
CC1CCN(C(=O)Cn2ccn3nc(-c4ccc(F)cc4)c(CO)c3c2=O)CC1,i
O=C(N1CCSCC1)C1(c2ccc(Cl)cc2)CCOCC1,5%
Cc1oc(-c2cccc(C(F)(F)F)c2)nc1CN1CCCC(CO)C1 (stereo not given),11µM*
Cc1cc(C)cc(NC(=O)C2CCCN2S(=O)(=O)c2cccc3nsnc23)c1 (stereo not given),3.2µM*
Cc1ccc(Nc2nnc(-c3ccc(C)c(S(=O)(=O)N4CCOCC4)c3)c3ccccc23)c(C)c1,7.9µM*
Cc1cc(C)c(CNC(=O)c2cc(-c3ccc(CN(C)C)cc3)cc3ncn(C)c23)c(=O)[nH]1,-18%
Cc1ccc2nc(-c3ccc(C)o3)c(Nc3ccc4c(c3)OCCO4)n2c1,-21%
Cc1cnc(C(=O)N2C[C@@H](Oc3cccnc3)C[C@H]2C(=O)N2CCCC2)cn1,-7%
CCc1ccc(C(=O)N2CCC(c3nc(-c4ccc(S(=O)(=O)N5CCCC5)cc4)no3)CC2)cc1,-22%
CCC1Oc2ccc(NC(=O)Cc3cccc(OC)c3)cc2CN(Cc2ccc3c(c2)OCO3)C1=O (stereo not given),i
Cc1ccc(Cn2cc(-c3ccncc3)cc2C(=O)N(C)Cc2ccccc2)cc1,-16%
